Measurements reported in PubChem BioAssay.
Values without a mark were called inactive.

experiment: MM1S myeloma cell viability, profiling panel, resazurin fluorescence, basal, 24 h, PK04 Diversity Set (AID 1174); details: higher = more signal, called active from +8 up or from −8 down;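 note: MM1S multiple myeloma cell line; test concentration not given here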

| SMILES | z-score |
| --- | --- |
| O=C1OCCC=C[C@H]2OC34C=CCN(Cn5nnc6ccccc65)C(=O)[C@H]3N(CCCCCCO)C(=O)[C@@H]4C12 (stereo partly drawn) | -2.51 |
| O=C1C[C@@](C(=O)NCCN2CCOCC2)(c2ccc([N+](=O)[O-])cc2)[C@@H](c2ccc(CO)cc2I)N1C1CCCCC1 | 1.11 |
| NC(=O)N1C(=O)C2C(C1=O)C1C=C(CCCO)C2C(c2cccs2)N1Cc1cccc(OC(F)(F)F)c1 (stereo not drawn) | -0.637 |
| C=C(/C(=C/C[C@H](OC(C)=O)c1ccccc1OCCO)c1cc(C(=O)OC)ccc1OC)C(C)C | 0.121 |
| CCCC[C@@H](O)C1=C(COc2ccccc2)C[C@H]2C(=O)N(C)C(=O)[C@H]2[C@H]1CO | 0.147 |
| O=C1NC(=O)C2C1C=CC(C(O)c1cccc3ccccc13)N2Nc1ccc(Cl)cc1Cl (stereo not drawn) | -1.66 |
| COc1ccc(-c2cc3c(c(CCc4ccccc4)n2)[Si](C(C)C)(C(C)C)OC3)cn1 | 0.42 |
| COC(=O)[C@@]1(Cc2ccc(F)cc2)[C@H]2c3cc(C(=O)N4CCCC4)n(CCc4ccc(O)c(O)c4)c3C[C@H]2CN1C(=O)c1ccccc1 | -1.07 |
| CC1=C[C@@]2(CO)C(=O)[C@]3(CO3)[C@@H]1[C@H]1[C@]2(C)C=C(CO)C(=O)[C@]12CO2 | -0.54 |
| O=C(NCC(F)(F)F)[C@@H]1c2ccccc2C(=O)N(Cc2ccc(OC(F)(F)F)cc2)[C@H]1c1ccc(CO)cc1 | 0.482 |
| COC(=O)Cn1c(C(=O)N(C)C)cc2c1C[C@H]1CN(C(=O)c3ccccc3)[C@@](Cc3ccc(F)cc3)(C(=O)OC)[C@@H]21 | -0.702 |
| COc1ccc([Si](C)(C)[C@H]2[C@H](CC(=O)N(CCO)Cc3ccccc3)O[C@@]3(C(=O)N(Cc4cccc(N5CCOC5=O)c4)c4ccccc43)[C@@H]2C)cc1 | -3.55 |
| COCCCNC(=O)[C@]1(CCS(=O)(=O)c2ccccc2)N=C(c2ccc(OCCCO)cc2)O[C@@H]1c1ccccc1CN=[N+]=[N-] | -3.5 |
| [N-]=[N+]=Nc1ccccc1C[C@]1(C(N)=O)N=C(c2ccc(OCCCO)cc2)O[C@H]1c1ccccc1N=[N+]=[N-] | -1.55 |
| C#CCN([C@@H](Cc1ccc(O)cc1)C(=O)OC)[C@@H](/C=C/C1CC1)[C@H](O)Cc1ccccc1 | -0.758 |
| CN(C)c1ccc(C(O)C2C=CC3C(=O)N(c4ccccc4)C(=O)C3N2Nc2ccc([N+](=O)[O-])cc2)cc1 (stereo not drawn) | -0.96 |
| NCCCCCCNC(=O)[C@@H]1C[C@@H]2C(=O)N[C@@H](CCCCN)C(=O)N2[C@@H]1c1cccc(OCCO)c1 | 0.193 |
| CCOC(=O)C1=CC[C@@H](c2ccc(OCc3ccccc3)c(OC)c2)N(S(=O)(=O)c2ccc(C)cc2)[C@H]1c1ccc(SC)cc1 | -0.107 |
| COC(=O)[C@@]1(Cc2ccccc2)[C@H]2c3cc(C(=O)N(C)C)n(Cc4c(CO)[nH]cc(C)c4=O)c3C[C@H]2CN1C(=O)c1ccccc1 | -0.706 |
| CN1C(=O)C2C=CC(C(O)COCc3ccccc3)N(N(c3ccccc3)c3ccccc3)C2C1=O (stereo not drawn) | -0.902 |
| CCC[C@@H]1C[C@@]1(CCC)[C@@H](NC(=O)OCc1ccccc1)c1ccc(-c2ccccc2)cc1 | 0.879 |
| COCCOC(=O)N1C(=O)[C@@]2(c3cc(C#CC4=CCCCC4)ccc31)[C@H](c1ccc(OCCO)cc1)N1[C@H](c3ccccc3)[C@H](c3ccccc3)OC(=O)[C@H]1[C@@H]2C(=O)NC[C@H](O)c1ccccc1 | -0.363 |
| C=C(CCCC)/C(=C/C[C@@H](OC(=O)c1ccncc1)c1ccccc1OCCO)c1cnc2ccccc2c1 | -1.09 |
| CC1CC/C=C\[C@H]2OC34C=CCN(C(C)C)C(=O)[C@H]3N(CCCCCCO)C(=O)[C@@H]4C2C(=O)O1 (stereo partly drawn) | 0.794 |
| O=C1C2C=CC(C(O)c3ccc(Br)cc3)N(Nc3ccccc3F)C2C(=O)N1c1ccccc1 (stereo not drawn) | -0.18 |
| COC(=O)[C@@]1(Cc2ccc(OC)cc2)[C@H]2c3cc(C(=O)N4CCCC4)n(Cc4cccc5ccccc45)c3C[C@H]2CN1C(=O)c1ccccc1 | -0.619 |
| CCOC(=O)C1CCCCN1 (stereo not drawn) | 0.122 |
| COc1ccc([Si](C)(C)[C@H]2[C@H](CCn3cc([C@H](O)c4ccccc4)nn3)O[C@@]3(C(=O)N(Cc4ccc(N5C(=O)c6cccc7cccc5c67)cc4)c4ccccc43)[C@@H]2C)cc1 | -1.96 |
